{
  "source": "PubChem BioAssay AID720533",
  "about": "(National Center for Advancing Translational Sciences (NCATS), 2013)",
  "note": "The whole screen tested about 18,000 compounds, of which about 750 (4.2%) were called active. A call without a number means that no potency is given here. About 13% were inconclusive and are not listed. This is one part of a sample in which actives are shown more often than they occur. A number with no mark means an inactive call. The call rests on the fitted dose curve; tested in HEK293 cells. Potency means the concentration at half of the fitted maximal effect.",
  "data": [
    {"experiment": "qHTS for Inhibitors of binding or entry into cells for Lassa Virus", "conditions": "Lassa virus pseudotyped entry inhibition, cell-based qHTS; series mostly up to 49.2 µM", "values": [
      {"smiles": "CN1CC(O)c2cc(N=NC(N)=O)c(O)cc21", "note": "(stereo not drawn)", "activity change, negative = inhibition": "inactive"},
      {"smiles": "COc1ccc(CNS(=O)(=O)c2cc(Br)ccc2Br)cc1", "activity change, negative = inhibition": "inactive"},
      {"smiles": "Fc1ccc(Cl)cc1-c1nc(Nc2ccncc2)c2nccnc2n1", "activity change, negative = inhibition": "inactive"},
      {"smiles": "Fc1ccc(C(OCCN2CCN(C/C=C\\c3ccccc3)CC2)c2ccc(F)cc2)cc1", "Potency": "28.2 µM (active)"},
      {"smiles": "O=c1[nH]c(=O)c2nc3ccccc3nc2[nH]1", "activity change, negative = inhibition": "inactive"},
      {"smiles": "COC12CC[C@@]3(C[C@@H]1C(C)(O)C(C)(C)C)[C@H]1Cc4ccc(O)c5c4[C@@]3(CCN1CC1CC1)[C@H]2O5", "note": "(stereo partly drawn)", "Potency": "28.2 µM (active)"},
      {"smiles": "O=C(O)C1=CCCN(CCON=C(c2ccccc2)c2ccccc2)C1", "activity change, negative = inhibition": "inactive"},
      {"smiles": "COc1ccc(CC2c3cc(OC)c(OC)cc3CC[N+]2(C)CCC(=O)OCCCCCOC(=O)CC[N+]2(C)CCc3cc(OC)c(OC)cc3C2Cc2ccc(OC)c(OC)c2)cc1OC", "note": "(stereo not drawn)", "activity change, negative = inhibition": "inactive"},
      {"smiles": "CN1CCC[C@@H]1CCO[C@](C)(c1ccccc1)c1ccc(Cl)cc1", "activity change, negative = inhibition": "inactive"},
      {"smiles": "OCCN1CCN(CC/C=C2\\c3ccccc3Sc3ccc(C(F)(F)F)cc32)CC1", "activity change, negative = inhibition": "-11% [at 17.8 µM]"},
      {"smiles": "CCCCCCCC/C=C\\CCCCCCCC(=O)OC[C@H](CO)OC(C)=O", "activity change, negative = inhibition": "inactive"},
      {"smiles": "COc1ccc(C2CC(=O)Oc3ccc(C(C)(C)C)cc32)cc1", "note": "(stereo not drawn)", "activity change, negative = inhibition": "inactive"},
      {"smiles": "CCCCCC(=O)N1C[C@H](n2cc(COC(=O)c3ccccc3)nn2)[C@@H](O)C[C@H]1c1ccc(Cl)cc1", "activity change, negative = inhibition": "inactive"},
      {"smiles": "COC(=O)C1=C(C(=O)OC)[C@@H]2N(C)c3ccccc3[C@@]23C[C@@H](C(=O)OC)N(C(=O)c2ccco2)C3=N1", "activity change, negative = inhibition": "11.9% [at 8.59 µM]"},
      {"smiles": "CCN(CC)CCCC(C)Nc1ccnc2cc(Cl)ccc12", "note": "(stereo not drawn)", "activity change, negative = inhibition": "inactive"},
      {"smiles": "COc1ccc(CC(N)C(=O)NC2C(O)[C@H](n3cnc4c(N(C)C)ncnc43)O[C@@H]2CO)cc1", "note": "(stereo partly drawn)", "Potency": "3.98 µM (active)"},
      {"smiles": "COC(=O)C(C(=O)OC)C1c2ccccc2C=C(C2CC2)N1C(=O)OC", "note": "(stereo not drawn)", "activity change, negative = inhibition": "inactive"},
      {"smiles": "CC(C)NC[C@H](O)c1ccc2ccccc2c1", "activity change, negative = inhibition": "inactive"},
      {"smiles": "CCOC(=O)C1=NO[C@@]2(C=C(Br)C(=O)[C@H]3O[C@H]32)C1", "activity change, negative = inhibition": "inactive"},
      {"smiles": "CC(=O)OCC(COC(C)=O)OC(C)=O", "activity change, negative = inhibition": "inactive"},
      {"smiles": "CC[C@@H]1Cc2cc(O)ccc2C2=C1c1ccc(O)cc1C[C@H]2CC", "Potency": "20 µM (active)"},
      {"smiles": "CCCCCCCC1=Cc2ccc(F)cc2C(C(C(=O)OC)C(=O)OC)N1C(=O)OC", "note": "(stereo not drawn)", "activity change, negative = inhibition": "inactive"},
      {"smiles": "Cc1ccc(-c2cc(=O)c3ccc(Cl)cc3[nH]2)cc1", "activity change, negative = inhibition": "inactive"}
    ]}
  ]
}
